# Measured values as given in the supplement of paper PMC8728848.
# This excerpt belongs to a sample that is enriched for the strongest signals.
# Assays:
# Experiment in all cases: glycan array binding signal (z-score within array); higher = stronger binding
# Settings in all cases: glycan notation: IUPAC condensed, linker removed
# [1] = biological target: Fuc(a1-2)[GalNAc(a1-4)]Gal(b1-4)GlcNAc
# In short: (§1)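 From the Consortium for Functional Glycomics database, 3228 arrays were curated, keeping only those whose protein sequence was available. Binding is given as a within-array Z-score averaged across arrays sharing a protein sequence and across linkers. Negative Z-scores can be read as non-binding.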
# Gal(a1-4)Gal(b1-4)GlcNAc = biological target: Gal(a1-4)Gal(b1-4)GlcNAc
# In short: as §1
# [2] = biological target: Gal(b1-3)GlcNAc(b1-3)Gal(b1-4)Glc
# In short: as §1
# [3] = biological target: Gal(b1-4)GlcNAc(b1-3)GalNAc
# In short: as §1
# [4] = biological target: Gal(b1-4)GlcNAc(b1-6)[Gal(b1-3)]GalNAc
# In short: as §1
# Gal3S(b1-4)Glc = biological target: Gal3S(b1-4)Glc
# In short: as §1
# GalNAc(b1-4)GlcNAc = biological target: GalNAc(b1-4)GlcNAc
# In short: as §1
# [5] = biological target: GlcNAc(b1-2)Gal(b1-3)GalNAc
# In short: as §1
# [6] = biological target: GlcNAc(b1-4)GlcNAc(b1-4)GlcNAc
# In short: as §1
# [7] = biological target: Neu5Ac(a2-3)Gal(b1-3)[Neu5Ac(a2-3)Gal(b1-4)]GlcNAc
# In short: as §1
# [8] = biological target: Neu5Ac(a2-6)Gal(b1-4)GlcNAc(b1-3)Gal(b1-4)GlcNAc
# In short: as §1
# [9] = biological target: Neu5Ac(a2-8)Neu5Ac(a2-3)[GalNAc(b1-4)]Gal(b1-4)Glc
# In short: as §1
# [10] = biological target: Neu5Gc(a2-3)Gal(b1-3)GlcNAc
# In short: as §1
binder,measurement,setting,value
CGL3 (Coprinopsis cinerea) (protein) MGHHHHHHHHSGFHILRLESTVDLSEPLKDNGIIVFQSDKLDLEPSPNLGPTGIDNTNVNLINAKGDVLLHIGIRRRENAFVFNSIPYGESRGPEERIPLEGTFGDRRDPSITVFDHPDRYQIMIDYKTVYYYKKRLEGRCEKVSYKINEGQTPPFSDVLGVTVLYFANVMPRAN,glycan array binding signal (z-score),[1],-0.216
same,glycan array binding signal (z-score),Gal(a1-4)Gal(b1-4)GlcNAc,-0.049
same,glycan array binding signal (z-score),[2],2.51
same,glycan array binding signal (z-score),[3],-0.201
same,glycan array binding signal (z-score),[4],-0.193
same,glycan array binding signal (z-score),Gal3S(b1-4)Glc,0.022
same,glycan array binding signal (z-score),GalNAc(b1-4)GlcNAc,6.64
same,glycan array binding signal (z-score),[5],-0.197
same,glycan array binding signal (z-score),[6],8.4
same,glycan array binding signal (z-score),[7],-0.222
same,glycan array binding signal (z-score),[8],-0.21
same,glycan array binding signal (z-score),[9],-0.128
same,glycan array binding signal (z-score),[10],-0.191
